Rce1 inhib – blocks yeast Ras-converting enzyme | Q03530 | yeast membranes, quenched prenylated peptide cleavage fluorescence | calls only | 290,000 tested, 0.27% active | AID 2563;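 active means fall in fluorescence gain of 50% or more versus controls, with final raw signal at or below 3038400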;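 further: plate controls were neutral control wells for no effect and wells lacking membranes for full effect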
Target sequence (Q03530 whole entry, looked up): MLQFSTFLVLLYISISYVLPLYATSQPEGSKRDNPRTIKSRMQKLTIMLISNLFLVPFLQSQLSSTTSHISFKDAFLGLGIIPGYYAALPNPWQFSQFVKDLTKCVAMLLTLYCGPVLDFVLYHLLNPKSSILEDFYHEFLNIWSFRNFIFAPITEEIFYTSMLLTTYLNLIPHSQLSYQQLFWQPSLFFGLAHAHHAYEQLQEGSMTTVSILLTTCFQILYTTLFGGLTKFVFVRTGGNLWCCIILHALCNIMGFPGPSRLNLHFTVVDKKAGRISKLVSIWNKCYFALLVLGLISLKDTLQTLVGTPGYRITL
tim10-1 inh – tim10-1 yeast growth inhibition; AID 463190; S. cerevisiae tim10-1 ts strain growth, BacTiter-Glo, 24 h; inhibition, % at 20 µM; 330,000 tested, 2.2% active;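 active means inhibition of at least 40%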;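 further: mutant grown at 25 °C; 0% = DMSO wells with yeast and 100% = wells holding no yeast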
PfHsp90 yeast 2 – growth inhibition of yeast expressing Plasmodium Hsp90 | S. cerevisiae expressing PfHsp90, BacTiter-Glo ATP, 48 h; yeast lacking PDR1 and PDR3 efflux regulators | inhibition, % at 9.4 µM | 310,000 tested, 0.32% active;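 active means every replicate shows inhibition above about 80%, whatever the replicate mean, limit read from the data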;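 further: 0% = DMSO neutral controls and 100% = 20 µM radicicol positive controls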
tim23-1 inh – tim23-1 yeast growth inhibition; S. cerevisiae tim23-1 growth, BacTiter-Glo luminescence, 24 h; inhibition, % at 20 µM; 330,000 tested, 1.3% active; AID 463212;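 active means growth inhibition of the mutant yeast at or above 50%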;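 further: temperature-sensitive mutant grown at 25 °C; plate controls were DMSO-treated mutant yeast for no effect and medium wells lacking yeast for full effect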
TIM10 inh – growth inhibitors of TIM10 yeast strain | 330,000 tested, 1.4% active | inhibition, % at 10 µM | AID 463195 | S. cerevisiae TIM10 strain growth, BacTiter-Glo luminescence, 24 h;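 active means inhibition of 40% or more at the single tested concentration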;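 further: wild-type TIM10 isogenic control strain grown at permissive 25 °C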
tim10-1 confirm – confirmation of tim10-1 mutant yeast growth inhibitors; shares compounds with tim10-1 inh; S. cerevisiae tim10-1 ts strain growth, BacTiter-Glo, 24 h; inhibition, % at 20 µM; 7,400 tested, 56% active;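 active means inhibition of yeast growth at or above a set limit in either of two repeat tests at 20 µM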;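 further: tim10-1 mutant grown at permissive 25 °C to find synthetic lethal compounds; 0% = DMSO yeast wells and 100% = medium wells without yeast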
Starred values were filed as active, the others as inactive; i = inactive; . = no result shown; + = active, no number. Compounds with a hit are over-represented: about 3.7% of the library has one in this group of screens.

SMILES	Rce1 inhib	tim10-1 inh	PfHsp90 yeast 2	tim23-1 inh	TIM10 inh	tim10-1 confirm
Clc1ccc(-c2nc3cnccn3c2Nc2ccc3c(c2)OCO3)cc1	i	45*	-18	49	26	35*
NC(=O)C1=C(N=C2CCCCC2)CCCC1	.	.	-2	.	.	.
Cc1ccc(C)c(NC2CCCCC2NS(=O)(=O)c2ccccc2)c1 (configuration not stated)	i	46*	13	37	25	22
COc1ccc(C)cc1NC(=O)c1ccc2c(=O)n3c(nc2c1)CCCCC3	i	41*	7	36	-2	6
Cc1ccc(S(=O)(=O)N2CCOCC2)cc1NC(=O)CSc1nc(N)cc(N)n1	.	6	-16	-14	7	.
COc1ccc(CNC(=O)COC(=O)c2cccc(S(=O)(=O)N3CCOCC3)c2)cc1	.	23	-17	7	8	.
COCCn1c(N/N=C(C)/C=C/c2ccccc2)nc2c1c(=O)[nH]c(=O)n2C	i	.	.	.	.	.
CCOc1ccc(C(O)C(CN2CCOCC2)c2ccccc2)cc1 (configuration not stated)	i	-5	-14	6	-17	.
Cc1ccc(-n2cc(CNCCCn3cccn3)c(-c3cccc(C)c3)n2)cc1	i	-18	16	-30	4	.
C[C@H]1COC(=O)[C@H](Cc2ccc(F)cc2)C/C=C\C[C@H](CC(=O)NCCO)C(=O)N1	.	-13	-7	5	0	.
CCOC(=O)c1cc(/C(C)=N/OC(=O)c2ccc(C(C)(C)C)cc2)on1	i	-12	15	18	-13	.
CCSc1nnc(NC(=O)c2cccc(OCc3c(C)noc3C)c2)s1	i	40	.	6	11	11
S=C(NCc1ccccc1)NC1CCSc2ccccc21 (configuration not stated)	i	23	-30	28	22	.
COc1ccc(Cn2c(C)nc3c(c2=O)c2nc4ccccc4nc2n3Cc2ccco2)cc1	.	.	-15	.	.	.
CCOC(=O)C1CCN(C(=O)CN2C(=O)COc3ccc(C(C)(C)C)cc32)CC1	i	44*	-3	28	9	7
Cc1cc(C)nc(-n2nc(C)cc2NC(=O)CN2CCc3ccccc3C2)n1	i	5	24	37	23	.
CN(C)CCCN1c2ccccc2Sc2ccc(C(F)(F)F)cc21	i	44*	14	21	29	31
Fc1cccc(F)c1CSc1nc2ccccc2[nH]1	i	43*	-15	32	35	30
CC(C)Oc1ccc(C(CC(=O)O)n2cnnn2)cc1 (configuration not stated)	i	5	-33	6	-4	.
N/C(Cc1cccs1)=N\OC(=O)COc1ccc(Cl)cc1Cl	i	49*	9	44	26	52*
COc1ccc(/C=C/C(=O)N2CCCc3ccccc32)cc1	i	47*	-16	37	23	22
CCOC(=O)C1CCCN(C(=O)c2ccc3oc(CCc4ccccc4)nc3c2)C1 (configuration not stated)	i	42*	0	30	10	8
Cc1cc(NC(=O)c2c(F)cccc2F)n(-c2nc3ccccc3[nH]2)n1	i	25	.	43	14	.
Cc1ccc(Cl)cc1NC(=O)c1ccccc1OCC(=O)Nc1ccc(Cl)cc1	i	48*	.	10	30	25
O=C(N/N=C/c1ccccn1)c1cc(-c2ccc(Br)cc2)nc2ccccc12	i	44*	106*	50	38	24
SMILES	Rce1 inhib	tim10-1 inh	PfHsp90 yeast 2	tim23-1 inh	TIM10 inh	tim10-1 confirm
CCOc1ccc(S(=O)(=O)N2CCN(c3ccccc3F)CC2)c2cccnc12	i	45*	-4	33	22	25
Cc1ccc(C)c(NC(=O)CCCCCCCCCCC2COCCO2)c1 (configuration not stated)	i	10	-18	6	10	.
O=C(CCN1C(=O)/C(=C/c2cccs2)SC1=S)N1CCCCC1	i	42*	15	39	24	12
COc1ccc(OC)c(-c2csc(NC(=O)Cc3ccc(OC)c(OC)c3)n2)c1	i	12	5	16	8	.
COc1ccc(/C=C(\NC(=O)c2ccccc2)C(=O)OCC2CCCN3CCCCC23)cc1OC (configuration not stated)	i	-5	-11	3	-2	.
O=C(CN1CCN(S(=O)(=O)c2ccc(Br)cc2)CC1)N/N=C/c1ccc(Br)s1	i	44*	9	43	24	36*
CN(C(=O)c1ccccc1C(=O)OCC(=O)Nc1ccc(OC(F)F)cc1)c1ccccc1	.	43*	-13	30	9	24
COc1cc(CC(=O)OCC(=O)N2CC(=O)Nc3ccccc32)cc(OC)c1OC	i	15	.	2	-5	.
O=C(Oc1ccc(Br)cc1C(=S)N1CCCCC1)c1cc([N+](=O)[O-])cc([N+](=O)[O-])c1	i	51*	-6	46	36	31
CC(=O)Nc1ccc(S(=O)(=O)NCCCN2CCN(Cc3ccccc3)CC2)cc1Cl	i	-5	13	-8	-10	.
O=C1CC(NCc2ccncc2)C(=O)N1c1ccc(Cl)cc1 (configuration not stated)	i	14	-12	6	-1	.
CCOC(=O)c1sc(-c2ccc(F)cc2)cc1N	i	42*	.	45	27	39*
Cc1cc(NC(=O)c2c(F)cccc2Cl)n(-c2nc3ccccc3[nH]2)n1	i	40*	-31	37	1	30
Cc1ccc(S(=O)(=O)N(C)CC(=O)Nc2ccccc2N2CCCC2)cc1	.	32	27	43	18	.
CCCn1nc(C(=O)NNC(=O)C2CSC3(C)CCC(=O)N23)c2ccccc2c1=O (configuration not stated)	i	5	-13	8	-2	.
COc1cccc2sc3ccc(C#CC4(O)CCCCC4)cc3c(=O)c12	+	41*	-4	50	25	21
CCc1nnc(NC(=O)c2cc(-c3ccccn3)nc3ccc(Br)cc23)s1	i	83*	-13	7	-4	-21
COC(=O)c1ccc(NC(=O)CN2CCN(S(=O)(=O)c3ccc(Br)cc3)CC2)cc1	i	46*	-2	34	15	36*
Cc1ccc(C)c(N2CCN(C(=O)c3ccc4c(c3)c(C)c(C)n4C)CC2)c1	i	43*	14	36	27	18
N#Cc1c(N2CCCC(O)C2)nc(N)c2c(N)nc3c(c12)CC(=O)N3C12CC3CC(CC(C3)C1)C2 (configuration not stated)	i	50*	-14	34	36	33*
COc1ccc(/C(C)=N/Nc2nc(C)c(C(C)=O)s2)cc1	i	19	15	20	8	.
Cc1ccc(N2C(=O)c3ccc(C(=O)N4CCN(c5ccccc5F)CC4)cc3C2=O)cc1	i	27	-10	22	13	.
Cc1cc(O)c(C(=O)/C=C/c2ccccc2Br)c(=O)o1	i	46*	11	35	23	11

Screens: PubChem, several laboratories
